Assay results as given in PubChem BioAssay AID1529 (NMMLSC, 2009).
Values joined by “and” are separate entries in the source; they are usually repeats but may differ in a detail not shown here. Equal values may be shown once. Out of some 290,000 compounds screened, about 4,200 (1.4%) were called active.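 How the source made its calls: active means binding response more than 3 SD above or below the average of its plate-row segment, actives on both sides; inconclusive means wells at one plate position flagged as instrument error; inactive means the rest.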 Many of the other results were omitted from the sample, so actives are more common in it than they were. Where a structure was tested more than once in an assay, its records may differ in their call.

molecular target: Mitogen-activated protein kinase kinase kinase 3 (Homo sapiens) (UniProt Q99759); test: compounds raising or lowering MEK5 association with MEKK3 PB1 – biochemical, wildtype MEKK3, multiplex bead flow cytometry, Alexa488-MEK5, primary screen (AID 1529); conditions: bead-based flow cytometry, Alexa488-MEK5 binding to MEKK3; at 10 µM; actives lie on both sides; 0 = blocked by unlabeled MEK5, 100 = vehicle;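 further: Alexa488 bead fluorescence after subtracting the streptavidin-only scavenger bead signal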
Sequence (Q99759 whole entry, looked up): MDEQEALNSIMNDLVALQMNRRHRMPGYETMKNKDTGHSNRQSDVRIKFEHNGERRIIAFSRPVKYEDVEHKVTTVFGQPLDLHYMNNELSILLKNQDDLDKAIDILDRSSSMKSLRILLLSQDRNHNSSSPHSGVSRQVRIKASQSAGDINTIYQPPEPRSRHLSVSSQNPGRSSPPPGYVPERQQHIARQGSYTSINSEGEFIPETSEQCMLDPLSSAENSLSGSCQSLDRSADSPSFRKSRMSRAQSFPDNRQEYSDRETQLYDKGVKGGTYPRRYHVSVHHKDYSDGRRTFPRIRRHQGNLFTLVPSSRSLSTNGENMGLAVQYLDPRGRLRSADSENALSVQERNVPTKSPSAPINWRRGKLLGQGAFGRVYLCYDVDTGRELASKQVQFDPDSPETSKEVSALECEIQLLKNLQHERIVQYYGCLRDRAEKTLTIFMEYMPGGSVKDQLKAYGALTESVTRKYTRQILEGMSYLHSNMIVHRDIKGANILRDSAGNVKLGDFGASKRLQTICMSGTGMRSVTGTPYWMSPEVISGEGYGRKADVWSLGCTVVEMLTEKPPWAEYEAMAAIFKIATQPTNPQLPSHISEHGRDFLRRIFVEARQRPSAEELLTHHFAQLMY

Compound	binding response (% of control)
CCSc1nnc(SCC(=O)NNC(=O)c2ccccc2F)s1	101% (inactive)
COc1ccc(/C=C(\NC(=O)c2ccc(OC)c(OC)c2)C(=O)NCCc2c[nH]c3ccccc23)cc1	103% (inactive)
COc1ccc(C(=O)NC(=S)NNC(=O)c2c(-c3ccccc3)noc2C)cc1	134% (active)
CCCn1c(C)cc(/C=C(\C#N)C(=O)OCC(=O)Nc2cc(OC)c(OC)c(OC)c2)c1C	101% (inactive)
COc1ccc2nc(C)cc(Nc3cccc(C(=O)O)c3)c2c1	106% (inactive)
CCn1c(SCC(=O)NC2=NCCS2)nnc1C(C)NC(=O)c1ccccc1F (stereo unspecified)	95% (inactive)
O=C(NCCN1CCN(C(=O)c2cccc([N+](=O)[O-])c2)CC1)C(=O)NCc1ccc(Cl)cc1	105% (inactive)
CC(=O)Nc1ccc(NC(=S)NC(=O)c2ccc([N+](=O)[O-])c(C)c2)cc1	97% (inactive)
CCOC(=O)N1CCN(C(=O)c2cn(C)c3ccc(S(=O)(=O)N(CC)CC)cc3c2=O)CC1	98% (inactive)
Cc1cc(N2CCOCC2)nc2ccc(NC(=S)N3CCN(Cc4ccccc4)CC3)cc12	92% (inactive)
O=C(O)/C=C\C(=O)Nc1ccc(OCc2ccccc2)cc1	130% (active)
COCc1ccc(C(=O)NC2CC(C)(C)Cc3c2cnn3-c2ccc(C)cc2)o1 (stereo unspecified)	97% (inactive)
C=C(C)C1CC=C(C)/C(=N/NC(=O)CCCNc2cccc(C)c2)C1 (stereo unspecified)	97% (inactive)
CC(NCC(=O)Nc1cc(Cl)cc(Cl)c1)c1ccccc1 (stereo unspecified)	100% (inactive)
COc1ccc(-c2noc(COc3ccc(Cl)c(C)c3)n2)cc1	102% (inactive)
Cc1ccc(O)c(/C=N/NC(=O)COc2ccc3c(C)cc(=O)oc3c2)c1	99% (inactive)
Cc1ccc(OCC(=O)NCCCNC(=O)c2cccnc2)cc1C	99% (inactive)
CC1CCN(C2=NC(=O)/C(=C/c3cn[nH]c3-c3ccccc3)S2)CC1	130% (active)
Cc1cccc(OCCC(=O)Nc2ccccc2C(N)=O)c1	104% (inactive)
Cc1ccc(N2C(=O)CC(N3CCSCC3)C2=O)c(C)c1 (stereo unspecified)	55% [inhibitor] (active)
CCc1ccc2nc3sc(C(=O)Nc4nnc(CC)s4)c(N)c3cc2c1	103% (inactive)
Cc1ccc(C(=O)N/C(=C/c2ccco2)C(=O)NCCc2c[nH]c3ccccc23)cc1C	73% [inhibitor] (active)
COc1cccc(NC(=S)N(Cc2ccc(C)cc2)Cc2ccccn2)c1	104% (inactive)
CCc1ccc(C(=O)COC(=O)c2ccco2)cc1	103% (inactive)

Compound	binding response (% of control)
COc1ccc2nc(Nc3nc4cc5c(cc4s3)OCCO5)sc2c1	137% (active)
Cc1ccc(NC(=O)Cc2nnc(SCC(=O)Nc3nncs3)n2C)cc1	97% (inactive)
Cn1c(SCC(=O)N2CCCC2)nnc1-c1ccc2c(c1)OCO2	100% (inactive)
O=C(N/N=C/c1cccnc1)c1cc2ccccc2cc1O	99% (inactive)
CN(C)CCOCCOc1ccc(Cl)c2ccccc12	78% (inactive)
CCOC(=O)CNC(=O)CSc1nc2cccnc2n1CC	127% (active)
Cc1ccc(SCC(=O)Nc2ncc(C)s2)cc1	100% (inactive)
COc1ccccc1N1CCN(CCCCOc2ccc(F)cc2)CC1	124% (active)
C#CCOc1ccccc1/C=C1/C(=O)ON=C1C	110% (inactive)
COc1ccccc1CN1CC(C(=O)NCCc2cn[nH]c2)CCC1=O (stereo unspecified)	104% (inactive)
C/C=C/c1ccc(OCCCCN2CCC(C)CC2)c(OC)c1	69% [inhibitor] (active)
CCCc1nn(C)c2c(=O)[nH]c(-c3cc(S(N)(=O)=O)ccc3OCC)nc12	103% (inactive)
O=C(NC(=S)Nc1ccc(Cl)cc1Cl)C1CC1	100% (inactive)
CCCCN1C(=O)/C(=C(/C#N)C(N)=O)c2ccccc21	146% (active)
CCOC(=O)c1ccc(NC(=O)c2c(N)n(C)c(=O)[nH]c2=O)cc1	89% (inactive)
CCOC(=O)/C=C/c1ccc(C(F)(F)F)cc1S(=O)(=O)NC(C)(C)C	100% (inactive)
Cc1cc(C)nc(-n2ncc3c2CC(c2ccc(C(C)C)cc2)CC3=O)n1 (stereo unspecified)	148% (active)
C=CCn1c(P(C)(=O)O)nc2ccccc21	138% (active) and 103% (inactive)
O=C(NCCCN1CCCCCC1)c1ccc(N2CCCC2=O)cc1	108% (inactive)
O=C(CCCOc1ccccc1)Nc1cccc(C(=O)O)c1	106% (inactive)
Cc1ccccc1C(=O)Nc1ccc(N2CCCCCC2)cc1	80% (inactive)
CC(C)Oc1ccc(CCC(=O)NNC(=S)NCc2ccccc2)cc1	95% (inactive)
Cc1[nH]c2ccc(C(=O)N3CCN(C)CC3)cc2c1C	99% (inactive)
COC(=O)CCc1sc(Nc2ccc(Br)cc2)nc1-c1ccc(OC)cc1	136% (active)

Compound	binding response (% of control)
COc1cc(NC(=O)C2CCN(c3cnccn3)CC2)cc(OC)c1	102% (inactive)
COc1ccc(C(=O)CCc2ccccc2O)c(OC)c1	97% (inactive)
COc1ccc(Cc2nc3ccc(C(=O)N4CCC(N(C)C)C4)cc3o2)cc1 (stereo unspecified)	97% (inactive)
CC(O)c1cccc(NC(=O)Cc2cccc3ccccc23)c1 (stereo unspecified)	102% (inactive)
COc1ccccc1CCNS(=O)(=O)c1cn(C)nc1C	104% (inactive)
CSc1ncccc1C(=O)NC1CCCCCC1	102% (inactive)
CC(C)(C)NC(=O)/C(=C/c1cccnc1)NC(=O)c1ccco1	101% (inactive)
CN(CCC1CCOCC1)Cc1cn[nH]c1-c1ccc(-c2ccccc2)cc1	109% (inactive)
CCc1ccc(NC(=O)COC(=O)c2cccs2)cc1	101% (inactive)
O=C(Oc1ccc(Br)cc1)c1cccnc1	101% (inactive)
Cc1[nH]c2ccc(S(N)(=O)=O)cc2c1C	81% [inhibitor] (active)
COc1ccc2nc(Nc3nc(-c4cc5ccccc5oc4=O)cs3)sc2c1	82% (inactive)
Cc1cccc(NC(=O)CCN2CC(C)CC(C)C2)c1 (stereo unspecified)	107% (inactive)
O=C(Cc1cccs1)Nc1cccc(-c2nc3ccccc3[nH]2)c1	107% (inactive)
COCc1cc(C)nc2sc(C(=O)NC3CCCCC3)c(N)c12	101% (inactive)
COc1cc2c(C(=O)N(C)c3cc(Cl)ccc3OC)cn(C)c(=O)c2cc1OC	102% (inactive)
Cc1nc2ccc(S(=O)(=O)NCC(=O)O)cc2s1	106% (inactive)
CCC1Oc2ccccc2N(CC(=O)NCCCN2CCN(CC)CC2)C1=O (stereo unspecified)	105% (inactive)
Cc1nn(-c2ccccc2)c(NC(=O)c2cccs2)c(-c2ccc(Cl)cc2)c1=O	162% (active)
COc1ccc(C(=O)O/N=C(\N)c2ccccn2)cc1[N+](=O)[O-]	107% (inactive)
Fc1ccccc1/C=N/Nc1cc(N2CCCCC2)ncn1	105% (inactive)
CCOC(=O)C1CCN(C(=O)CN2C(=O)c3cccnc3Oc3ccc(C)cc32)CC1	103% (inactive)
O=C(Nc1ccccc1)/C(=C/c1ccc([N+](=O)[O-])cc1)NC(=O)c1ccccc1	111% (inactive)
O=C1CCN(CCCc2ccccc2)CCN1CCO	101% (inactive)

Compound	binding response (% of control)
C=CCn1c(C(C)NC(=O)CC)nc2ccccc21 (stereo unspecified)	94% (inactive)
CCc1cccc(CC)c1NC(=S)NCc1ccc2[nH]c(C)cc2c1	106% (inactive)
C=CCOC(=O)C1=C[C@H](c2ccc(Br)cc2)C[C@H](OCCCCO)O1	99% (inactive)
C#CCOCCOCCOCCNc1nc(N2CCN(C(=O)C([C@@H](C)CC)n3cc(C(N)COC(=O)C(F)(F)F)nn3)CC2)nc(N2CCN(C(=O)[C@H](CCCCN)n3cc(C(N)CC(C)C)nn3)CC2)n1 (stereo partly specified)	120% (inactive)
Cc1cn(COC/C=C/c2ccccc2)c(=O)[nH]c1=O	-2% [inhibitor] (active)
CCOCCCNC(=O)c1ccc(CS(=O)(=O)c2cccc(C(F)(F)F)c2)o1	101% (inactive)
C=CCN1CN(S(=O)(=O)c2ccc(OC)cc2)c2nc3ccccc3nc21	100% (inactive)
Fc1ccc2c(c1)C(c1cccnc1)=NNC(c1cccs1)=N2	107% (inactive)
CC1(C)Cc2cccc(OCC(=O)N3CCN(c4ccc([N+](=O)[O-])cc4)CC3)c2O1	59% [inhibitor] (active)
O=C(Cc1cccs1)N/N=C/c1ccc(OCc2ccccc2)cc1	129% (active)
CN(c1ccccc1)c1ccc(/C=c2\s/c(=C(/C#N)C(=O)C(C)(C)C)n(Cc3ccco3)c2=O)cc1	47% [inhibitor] (active)
CCOc1ccc(C(=O)Nc2ccc(CN3CCOCC3)cc2)cc1Cl	103% (inactive)
COc1ccc(C#Cc2c(-c3ccc(OC)cc3)oc3ccc(-c4ccc5c(c4)OCO5)cc23)cc1	95% (inactive)
O=C(NCc1ccccc1)c1onc(CSc2ccncc2)c1C(=O)NCc1ccccc1	106% (inactive)
COc1ccc(NC(=O)COc2ccc(C(=O)c3ccc(F)cc3)cc2)cc1S(N)(=O)=O	100% (inactive)
CN(C)/C=C/c1c(C#N)c(=O)ncn1Cc1ccccc1	103% (inactive)
COc1ccc(CNC(=O)C2CCN(S(=O)(=O)N3CCOCC3)CC2)cc1	104% (inactive)
COc1ccccc1N1CCN(Cc2ccc(OC)c3ccccc23)CC1	105% (inactive)
COc1ccc2[nH]c(=O)c(CN(Cc3cccnc3)S(=O)(=O)c3ccccc3F)cc2c1	100% (inactive)
CC(C)(C)n1nc(Cc2cccc3ccccc23)c(C#N)c1N	101% (inactive)
CCn1c(SCC(=O)NC2CCCC2)nnc1-c1ccoc1C	98% (inactive)
Cc1ccc(CN(C)Cc2cc(=O)oc3cc(C)c(Cl)cc23)cc1	109% (inactive)
O=C(NCc1ccccn1)c1c(O)c2c([nH]c1=O)CCCC2	107% (inactive)
CC1=C(N2CCN(c3ncccn3)CC2)CCC1=O	103% (inactive)
